Compound activity from PubChem.
The list is not random: actives were taken first. Their share in the collection is about 4.3%.
D3 antag: D3 dopamine receptor (human) antagonism. D3R cells, DiscoveRx beta-arrestin luminescence, antagonist mode; stronger effect = lower value. P35462. AID 652054. max response, negative = inhibition, %. 360,000 tested, 2.5% active; in the data active = max response below about -50%; inconclusive = no clear call, values can overlap the other calls; note: % is set by controls: 0 for no effect and ±100 for the full control effect
Target sequence (P35462 whole entry, looked up): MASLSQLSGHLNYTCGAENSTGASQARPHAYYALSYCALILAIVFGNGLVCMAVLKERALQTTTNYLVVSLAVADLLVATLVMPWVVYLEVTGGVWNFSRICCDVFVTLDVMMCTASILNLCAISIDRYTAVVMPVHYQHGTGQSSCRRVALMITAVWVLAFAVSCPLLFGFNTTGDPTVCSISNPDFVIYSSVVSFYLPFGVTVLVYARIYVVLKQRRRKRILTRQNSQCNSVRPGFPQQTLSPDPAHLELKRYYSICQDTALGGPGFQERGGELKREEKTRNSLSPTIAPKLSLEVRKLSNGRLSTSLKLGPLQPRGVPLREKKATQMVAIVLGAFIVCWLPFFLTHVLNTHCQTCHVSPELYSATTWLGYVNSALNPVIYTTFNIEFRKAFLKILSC
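Cells plated overnight at 1500 cells/well, then exposed to library compounds with dopamine controls for 90 minutes at 37 degrees C. DiscoveRx reagent added for 30–60 minutes at room temperature; luminescence read, quantitative HTS format.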
GLP1R inv ag: acts as inverse agonist at human GLP-1 receptor; Potency, µM (top dose mostly 38.3 µM), without a hit: at the top dose activity change, negative = inhibition, actives largely listed as inhibitors; HEK293 GLP-1R CRE-luciferase, luminescence, 24 h; GLP-1R form is constitutively active; AID 624417; 410,000 tested, 1.6% active; P43220; note: potency is the fitted concentration of half-maximal effect; % is set by controls: 0 for no effect and ±100 for the full control effect; nearly all actives have a fitted effect of over 55% in size
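GLP-1R inverse agonism mode: basal reporter luminescence in engineered HEK293 cells measured after one day of compound exposure at 37 deg C, with a 12 min room-temperature detection step.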
DRD3 agonist: activates the human D3 dopamine receptor; AID 652048; max activation, %; 410,000 tested, 0.58% active; D3R DiscoveRx beta-arrestin cells, luminescence, 90 min; P35462; in the data active = max activation above about 30%; note: 0% is about no effect
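Cells at 1500/well, incubated overnight, then treated with pinned compounds (dopamine as control) for 90 min at 37 degrees C. DiscoveRx reagent added for 30 - 60 minutes at room temperature; luminescence read.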
GLP1R ag: activates the human GLP-1 receptor | AID 624172 | HEK293 GLP-1R CRE-luciferase, luminescence, 4-6 h; cells express a hypersensitive GLP-1R form | P43220 | Potency, µM (series often up to 45.6 µM), for inactives: top-dose activation, actives largely listed as activators | 380,000 tested, 0.007% active; note: potency is the fitted concentration of half-maximal effect; % of control where 0% means no effect
* = called active by the depositor. Unless noted, calls come from the whole dose curve; as a rule, active = well fitted curve in the direction sought with a large enough effect; inconclusive = small, poorly fitted or top-dose-only effect, or another doubt; inactive = no such curve, though single readings can be large; an effect the other way counts as inactive or inconclusive.

What do the screens show for `COc1ccc([C@@H]2CC=C(C(=O)O)[C@H](c3cccc(Cl)c3)N2S(=O)(=O)c2ccccc2C)cc1`?
D3 antag: -26; GLP1R inv ag: inconclusive; DRD3 agonist: -6; GLP1R ag: -5%

How did O=C(CCCCn1c(=O)c2ccccc2n(Cc2ccccc2)c1=O)NC1CCN(Cc2ccccc2)CC1 do in these assays?
D3 antag: -58*; GLP1R inv ag: -12%; DRD3 agonist: -20; GLP1R ag: 7%

What do the screens show for `CCc1ccc(NC(=O)Cn2c(=O)n(-c3cc(OC)c(OC)c(OC)c3)c(=O)c3ccccc32)cc1`?
GLP1R inv ag: 1%; DRD3 agonist: -7; GLP1R ag: 2%

Results for CC1(C)SC(=S)N(/N=C/c2ccccc2)C1N(O)C(=O)Nc1ccc([N+](=O)[O-])cc1 (stereo not given) ?
D3 antag: -56*; GLP1R inv ag: inconclusive; DRD3 agonist: 1; GLP1R ag: -7%

What do the screens show for `CC(C)(C)c1ccc(Cn2c(=O)cnc3ccccc32)cc1`?
D3 antag: 0; GLP1R inv ag: 5µM*; DRD3 agonist: -6; GLP1R ag: 7%

How did Cc1cc(C)nc(Nc2ccccc2F)n1 do in these assays?
D3 antag: 0; GLP1R inv ag: 9%; DRD3 agonist: -8; GLP1R ag: -1%

How did COc1cc(/C=C/C(=O)c2ccc3c(c2)OCO3)cc(Cl)c1O do in these assays?
D3 antag: -7; GLP1R inv ag: 11µM*; DRD3 agonist: 5; GLP1R ag: 9%

Results for COc1ccc(C(NC(=O)/C=C/c2ccco2)c2ccc(OC)c(OC)c2)cc1OC ?
D3 antag: -56*; GLP1R inv ag: 0%; DRD3 agonist: -5; GLP1R ag: 5%

Results for O=C(CCCOc1ccccc1)N1CCN(c2ccccn2)CC1 ?
D3 antag: 30; GLP1R inv ag: 10µM*; DRD3 agonist: 4; GLP1R ag: -6%

What do the screens show for `COc1ccc(S(=O)(=O)NCC(c2ccco2)S(=O)(=O)c2cccs2)cc1F` (stereo not given)?
GLP1R inv ag: -9%; DRD3 agonist: 1

What do the screens show for `Cc1ccc(S(=O)(=O)N2CCCC2C(=O)Nc2ccc(Br)cc2)cc1` (stereo not given)?
GLP1R inv ag: inconclusive; DRD3 agonist: -16

What do the screens show for `S=C(NC1CCCCC1)NN(c1ccccc1)c1ccccc1`?
D3 antag: -4; GLP1R inv ag: 10µM*; DRD3 agonist: 1; GLP1R ag: -3%

Results for COC1=C(OC)C(=O)C(Sc2ccc3ccccc3c2)=CC1=O ?
D3 antag: -62*; GLP1R inv ag: inconclusive; DRD3 agonist: -28; GLP1R ag: -4%

What do the screens show for `Cc1cccc(C)c1NC(=O)Cn1cc(S(=O)(=O)Cc2ccc(F)cc2)c2ccccc21`?
GLP1R inv ag: -12%; DRD3 agonist: -6

What do the screens show for `O=C(CN1C(=O)NC2(CCCC2)C1=O)Nc1ccc(F)c(Cl)c1`?
D3 antag: -6; GLP1R inv ag: inconclusive; DRD3 agonist: -4; GLP1R ag: 0%

What do the screens show for `CN1CCN(c2ccc(-c3cc(NC=O)c4ncc(-c5ccc(F)cc5)n4c3)cc2)CC1`?
D3 antag: inconclusive; GLP1R inv ag: inconclusive; DRD3 agonist: -13; GLP1R ag: 4%

What do the screens show for `CCC1CN(C(=O)Nc2ccc(C)c(F)c2)c2ccccc2S1` (stereo not given)?
GLP1R inv ag: 4%; DRD3 agonist: 3

Results for COc1ccc(-c2c(C#N)c(SCC(=O)Nc3ccc(C)c(C)c3)nc(C)c2C(=O)Nc2ccccc2)cc1OC ?
GLP1R inv ag: 19%; DRD3 agonist: 3

What do the screens show for `CC(C)(C)c1csc(NC(=O)c2ccc(Br)o2)n1`?
D3 antag: -18; GLP1R inv ag: 10µM*; DRD3 agonist: -11; GLP1R ag: 1%

How did Cc1ccc(S(=O)(=O)Nc2cccc(C(=O)NCC3(N4CCCCC4)CCCCC3)c2)cc1F do in these assays?
D3 antag: 0; GLP1R inv ag: 11µM*; DRD3 agonist: -4; GLP1R ag: 14%

Results for Cc1ccc(N2CCN(S(=O)(=O)c3ccc4oc(=O)c5ncn(C)c5c4c3)CC2)c(C)c1 ?
GLP1R inv ag: 4%; DRD3 agonist: 6

What do the screens show for `CC(C)CCn1c(N)c(S(=O)(=O)c2cccs2)c2nc3ccccc3nc21`?
D3 antag: -87*; GLP1R inv ag: -21%; DRD3 agonist: -7; GLP1R ag: -4%
